Nrf2 activator: qHTS of Nrf2 Activators | AREc32 ARE-luciferase reporter (MCF7-derived line), luminescence, 24 h | Potency, µM (top dose mostly 46.1 µM), for inactives: at the top dose activation, hits mostly activators | actives 0.31% (n = 410,000); note: % of control where 0% means no effect; nearly all actives have a fitted effect of over 65% in size
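ARE activation measured as luciferase luminescence (Steady-Glo, 30 min RT) in AREc32_Fluc cells after 24 hr compound exposure at 37 deg C, 5% CO2; cells seeded overnight at 1000/well in OPTI-MEM, 5% FBS.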
TrxR1 substrate: qHTS Assay for Substrates of Mammalian Selenoprotein Thioredoxin Reductase 1 (TrxR1): qHTS; Thioredoxin reductase 1, cytoplasmic (Rattus norvegicus), O89049; AID 588456, 2011; Potency, µM (titrated, usually from 114 µM), for inactives: top-dose activity change, negative = substrate turnover; actives 0.01% (n = 390,000); purified TrxR1 substrate turnover, NADPH consumption readout; note: % is set by controls: 0 for no effect and ±100 for the full control effect; nearly all actives have a fitted effect of over 50% in size
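Rat TrxR1, dispensed at 90 nM, was prereduced with 400 uM NADPH (final) for 5 min at ~22 deg C, then incubated with compound 15 min before 400 uM selenite. A first-read NADPH fluorescence drop versus no-compound background flagged substrates.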
GALK inh: qHTS Assay for Inhibitors of Human Galactokinase (GALK); P51570; Purified GALK, Kinase-Glo residual ATP luminescence; Potency, µM (doses to about 57.5 µM), without a hit: at the highest dose activity change, negative = inhibition, most hits filed as inhibitors; actives 0.007% (n = 270,000); AID 1868, 2009; note: % is set by controls: 0 for no effect and ±100 for the full control effect
Target sequence (P51570 whole entry, looked up): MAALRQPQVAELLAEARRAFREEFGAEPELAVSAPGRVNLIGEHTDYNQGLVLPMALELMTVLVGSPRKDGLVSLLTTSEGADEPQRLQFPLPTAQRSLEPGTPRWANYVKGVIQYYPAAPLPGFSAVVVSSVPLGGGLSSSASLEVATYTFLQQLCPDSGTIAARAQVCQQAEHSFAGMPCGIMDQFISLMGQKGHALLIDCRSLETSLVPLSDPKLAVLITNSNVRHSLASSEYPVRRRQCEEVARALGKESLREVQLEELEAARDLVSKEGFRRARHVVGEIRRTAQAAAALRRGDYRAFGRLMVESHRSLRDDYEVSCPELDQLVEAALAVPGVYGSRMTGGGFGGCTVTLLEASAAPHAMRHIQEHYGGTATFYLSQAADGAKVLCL
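Compounds were pin-transferred into ATP buffer (35 uM final), then GALK plus galactose (5 nM, 100 uM final) was added. After 1 h at room temperature, Kinase-Glo Plus was added and luminescence read after 10 min.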
A549 tox: Nrf2 qHTS screen for inhibitors: counterscreen for cytotoxicity; A549 ARE-Fluc cells, CellTiter-Fluor viability, 18-24 h; Potency, µM (top dose mostly 46 µM), without a hit: top-dose activity change, negative = cytotoxicity, usual class: inhibitors; actives 0.16% (n = 390,000); note: % is set by controls: 0 for no effect and ±100 for the full control effect
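Cytotoxicity counterscreen: CellTiter-Fluor fluorescence was measured in A549 ARE_Fluc cells after 18-24 h of compound exposure in a concentration series. The subsequent BugLite luminescent read reports ARE-luciferase activity.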
TrxR1 inh: qHTS Assay for Inhibitors of Mammalian Selenoprotein Thioredoxin Reductase 1 (TrxR1): qHTS; Thioredoxin reductase 1, cytoplasmic (Rattus norvegicus), O89049; recombinant rTrxR1, NADPH fluorescence consumption, selenite substrate; Potency, µM (doses to about 114 µM), without a hit: top-dose activity change, negative = inhibition, hits mostly inhibitors; actives 1% (n = 390,000); AID 588453, 2011; note: % is set by controls: 0 for no effect and ±100 for the full control effect; nearly all actives have a fitted effect of over 65% in size
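Rat TrxR1 (90 nM in the dispensed reagent) was pre-reduced with 400 uM NADPH for 5 min at room temperature, then incubated with compound for 15 min. After 400 uM selenite was added, NADPH fluorescence (Ex 340/Em 450 nm) was followed for 8 min.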
Nrf2 inh: Nrf2 qHTS screen for inhibitors. A549 ARE-Fluc reporter, luciferase luminescence, 18-24 h. Potency, µM (doses to about 46 µM), without a hit: at the top dose activity change, negative = inhibition, hits mostly inhibitors. actives 2.1% (n = 360,000); note: % is set by controls: 0 for no effect and ±100 for the full control effect; nearly all actives have a fitted effect of over 60% in size
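A549 ARE_Fluc cells (5000/well, 5% FBS OPTI-MEM) pre-incubated 2 h, then treated with compounds 18-24 h at 37C/5% CO2 in concentration-response. CellTiter-Fluor viability read first; BugLite luciferase luminescence after 15 min at room temperature gives Nrf2 activity.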
Active calls of the source: *; i = inactive; ? = inconclusive; nt = not tested or not shown; ! = a repeat was not active; [ ] = dose if it differs, or a comment. A selection: hits, their analogues and other compounds. The true share with any hit is near 3%. Calls come from the whole dose curve; as a rule, active = well fitted curve in the direction sought with a large enough effect; inconclusive = small, poorly fitted or top-dose-only effect, or another doubt; inactive = no such curve, though single readings can be large; an effect the other way counts as inactive or inconclusive. Potency is the fitted concentration of half-maximal effect.

SMILES | Nrf2 activator | TrxR1 substrate | GALK inh | A549 tox | TrxR1 inh | Nrf2 inh
Cc1ccc(-c2cc(-c3ccccc3)cc(-c3ccccc3)[n+]2-c2ccccc2)cc1 | -3% | -4% | nt | ? | -14% | 18µM*
COC(=O)C1=C(c2ccccc2OCc2ccccc2)C[C@@H]2CC[C@H]1N2C(=O)NCc1ccc(Br)cc1 | -1% | 2% | nt | -17% | 24% | 21µM*
COc1ccc(-c2cc(=NCCCCCC(=O)O)c3cc(C)ccc3o2)cc1 | 4% | i | -1% | -1% | 16µM*! | ?
C=CCn1cc(C=C2C(=O)N(C)C(=O)N(C)C2=O)c2ccccc21 | ? | 9% | nt | -2% | 30% | 10%
Cc1ccc(-n2nc3c(N4CCC(C(=O)NCc5ccccc5Cl)CC4)nnc(C)c3c2C)cc1 | 3% | 4% | nt | 0% | 7% | ?
CCc1ccccc1NC(=O)CN1CCN(C(=O)COc2ccccc2C#N)CC1 | 0% | 8% | nt | -1% | 22% | -8%
CN1C(=O)N(C)C(=O)C2(Sc3ccccc3C2=O)C1=O | 0% | 3% | 1% | 6% | 28µM* | 1%
O=C1NC(=O)C(=Cc2ccc(-c3ccccc3[N+](=O)[O-])o2)C(=O)N1 | 5% | 5%[57.1 µM] | 5% | 3% | 0%[57.1 µM] | -7%
Cc1cc(/C=C2/C(=O)NC(=O)N(C)C2=O)c(C)n1-c1ccccc1 | 4% | 6% | -2% | 3% | 1% | ?
CN(C)c1ccc(C=C2C(=O)NC(=O)NC2=O)cc1[N+](=O)[O-] | 0% | 1%[57.1 µM] | -1% | -11% | ? | 1%
CCCOP(=O)(OCCC)C(Nc1ccc(C(C)C)cc1)c1ccc([N+](=O)[O-])cc1 (stereo unspecified) | 3% | -6% | 2% | -23% | 5% | ?
Cc1oc(-c2ccc(Cl)cc2)nc1CN1CCC(C(=O)NCCCN2CCN(c3cccc(Cl)c3)CC2)CC1 | 4% | -4% | nt | -9% | 7% | ?
CC(C)C[C@H]1C(=O)N2CCC[C@H]2[C@]2(O)O[C@](NC(=O)C3C=C4c5cccc6[nH]c(Br)c(c56)C[C@H]4N(C)C3)(C(C)C)C(=O)N12 (stereo partly specified) | 8% | 12% | nt | ? | 20% | 18µM*
O=C(Cc1ccc(S(=O)(=O)N2CCCC2)s1)N1CCN(c2ccc(F)cc2)CC1 | -1% | -2%[57.1 µM] | 8% | -12% | 11%[57.1 µM] | 18µM*
COc1cc2cc(c1Cl)N(C)C(=O)CC(OC(=O)C(C)N(C)C(C)=O)C1(C)OC1C(C)C1CC(O)(NC(=O)O1)C(OC)C=CC=C(C)C2 (stereo unspecified) | -1% | 5%[11.4 µM] | nt | -18% | -9%[11.4 µM] | ?
CCC(=O)c1ccc(OCC(=O)N2CCN(CC(=O)Nc3ccccc3C(F)(F)F)CC2)cc1 | 4% | 3% | nt | -21% | 10% | 16µM*
CC1=NN(c2ccccc2)C(=O)C1/C=C1/C(=O)NC(=O)N(c2cccc(C)c2)C1=O (stereo unspecified) | nt | nt | -2% | nt | nt | nt
CN1C[C@H](C(=O)N[C@]2(C)O[C@@]3(O)[C@@H]4CCCN4C(=O)[C@H](Cc4ccccc4)N3C2=O)C[C@@H]2c3cccc4[nH]cc(c34)C[C@H]21 | nt | ? | nt | nt | -9%[57.1 µM] | nt
O=C1NC(=S)NC(=O)C1=Cc1ccc(OCc2ccccc2)cc1 | 0% | 3% | nt | -4% | 7.9µM* | ?
CCOC(=O)c1oc2ccc(S(=O)(=O)n3nc(-c4ccc(Br)cc4)cc3N)cc2c1C | 0% | -1% | nt | -3% | 30% | 10%
COC(=O)C1=C(c2ccc(F)cc2OCc2ccccc2)C[C@@H]2CC[C@H]1N2C(=O)NCc1cccc(F)c1 | 0% | -6% | nt | -18% | 15% | ?
O=C(NN1C(=O)C2C3C=CC([C@H]4CC34)[C@@H]2C1=O)c1ccc(Br)cc1 (stereo partly specified) | 0% | 2% | 1% | -2% | 24% | -13%
Cc1c(P(=S)(c2ccccc2)c2ccccc2)[n+]2ccccc2n1CCc1ccccc1 | 0% | nt | nt | -27% | nt | ?
Cc1c(NS(=O)(=O)c2ccccc2)ccc([N+](=O)[O-])c1Cl | 4% | 1%[57.1 µM] | nt | ? | 5%[57.1 µM] | 15µM*
COc1ccc(C=C2C(=O)NC(=S)NC2=O)cc1 | 2% | -4% | nt | 1% | 2.8µM* | -10%
SMILES | Nrf2 activator | TrxR1 substrate | GALK inh | A549 tox | TrxR1 inh | Nrf2 inh
COC(=O)[C@@H]1[C@@H](C(=O)OC)C2(c3ccccc3-c3ccccc32)N(c2ccc(Cl)cc2)N1C#N | -3% | -3% | -2% | ? | 11µM* | ?
O=C1NC(=O)C(=Cc2ccccc2[N+](=O)[O-])C(=O)N1 | 0% | 6% | nt | 0% | 7.9µM* | -6%
CN(C)c1ccc(C=C2C(=O)NC(=S)NC2=O)cc1[N+](=O)[O-] | 0% | 5%[57.1 µM] | -2% | -4% | 4µM* | -14%
COC(=O)C1=C(c2ccccc2OCc2ccccc2)C[C@@H]2CC[C@H]1N2C(=O)NCc1ccccc1 | 2% | 1% | nt | 3% | 27% | ?
Cc1ccc(N2CCN(C(=O)C3CCC(CNS(=O)(=O)c4ccc(Br)s4)CC3)CC2C)cc1 (stereo unspecified) | 4% | -8% | nt | 1% | 4% | 9.2µM*
CCC1(c2ccccc2)C(=O)N(C)C(=O)N(C)C1=O | 0% | 3% | -2% | -1% | 22% | -1%
C=CCN1C(=O)/C(=C/c2cc(C)n(-c3ccccn3)c2C)C(=O)NC1=S | 3% | -14% | 0% | 0% | 50µM* | 12%
CC(C)(C)c1ccc(C(=O)NC(=S)Nn2cnnc2)cc1 | 0% | -5% | 0% | -6% | -13% | ?
O=C1NC(=O)N(CCC2=CCCCC2)C(=O)/C1=C/c1ccc(O)cc1 | -1% | -6% | -2% | 6% | ? | 6%
COc1cccc(-n2nnc3c(sc4nc(C)cc(C)c43)c2=O)c1 | 3% | -6% | nt | 8% | 9% | ?
O=C1NC(=O)C(=Cc2cc3c(cc2[N+](=O)[O-])OCO3)C(=O)N1 | 0% | 9% | -1% | -8% | 8.9µM* | -15%
c1ccc(-c2cc(-c3ccccc3)[n+](-c3ccccc3)c(-c3ccccc3)c2)cc1 | -3% | -3% | nt | ? | -5% | ?
CN1C(=O)C(=Cc2ccccc2Oc2ccc(Cl)c(F)c2)C(=O)N(C)C1=O | 5% | -6% | 6% | 4% | 11µM* | nt
